# Experimental data from PubChem BioAssay (Tox21).
# Results filed as inconclusive are left out. Where a call stands in place of a potency, no number is given. Activity calls are given as the source filed them. Calls come from the whole dose curve; as a rule, active = well fitted curve in the direction sought with a large enough effect in the repeat runs; inconclusive = weak or mixed curves; inactive = no such curve, though single readings can be large; an effect the other way counts as inactive or inconclusive.
# Assay: A CellTox Green Cytotoxicity Assay to monitor cytotoxicity in HEK293 cells - 40 hour (AID 1224871); note: nearly all actives have a fitted effect of over 45% in size
# Conditions: CellTox Green fluorescence; series mostly up to 76.8 µM
# Summary of the method: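 Tox21 screen in HEK293: membrane-impermeant cyanine dye fluoresces on binding dead-cell DNA; compound pinned 5 h post-seeding, plates held at 37 C, signal read repeatedly through 40 h.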
SMILES,Potency,cytotoxicity increase
CCC(O)CO (centres undefined),inactive,
Nc1cc([N+](=O)[O-])cc(Cl)c1O,inactive,
O=C(Nc1ccc([N+](=O)[O-])cc1)Nc1ccc([N+](=O)[O-])cc1 (tested in a mixture with another compound),inactive,
c1ccc(-c2nc3ccccc3[nH]2)cc1,inactive,
C=CC(=O)OCCOC1C2CCC1C1CC=CC12 (centres undefined),,-0.257% [at 15.8 µM] (inactive)
C/C=C/C(=O)OCC(C)C,inactive,
CCCCCCCCCCCC(=O)Cl,inactive,
C=C(C)CCO,inactive,
[Cl][Eu]([Cl])[Cl],inactive,
CC(C)=NNC(N)=S,inactive,
O=C1OCc2ccccc21,inactive,
CCOC=C(C(=O)OCC)C(=O)OCC,inactive,
CC1=CC[C@@H](C(C)(C)O)CC1,inactive,
CCOc1nc(F)cc2nc(S(=O)(=O)Nc3c(Cl)cccc3C(=O)OC)nn12,inactive,
Cc1c(Cl)c(=O)oc2cc(O)ccc12,inactive,
C=C[Si](C)(C)Cl,,-9.04% [at 6.97 µM] (inactive)
CC(CC(C)(C)C)CC(C)(C)CC(C)(C)C (centres undefined),inactive,
CN1CCN(C)CC1,inactive,
CC(=O)[C@]1(O)Cc2c(O)c3c(c(O)c2[C@@H](O[C@H]2C[C@H](N)[C@H](O)[C@H](C)O2)C1)C(=O)c1ccccc1C3=O,inactive,
Cc1cccc(C)c1C,inactive,
NC(=O)C1CO1 (centres undefined),inactive,

# Assay: qHTS RealTime-Glo MT Cell Viability Assay in HEK293 cells - 16 hour (AID 1224872); note: nearly all actives have a fitted effect of over 50% in size; note: potency is the fitted concentration of half-maximal effect; for activity change, negative = cytotoxicity: top concentration of the series differs between compounds
# Conditions: RealTime-Glo luminescence; series mostly up to 76.8 µM
# Summary of the method: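 HEK293 cells were seeded at 600 cells/well together with NanoLuc luciferase and cell-permeant prosubstrate, preincubated 5 h at 37 C/5% CO2, then given compound in DMSO by pintool. Luminescence from viable-cell prosubstrate reduction was read repeatedly over 40 h.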
SMILES,Potency,"activity change, negative = cytotoxicity"
CCC(O)CO (centres undefined),inactive,
Nc1cc([N+](=O)[O-])cc(Cl)c1O,inactive,
c1ccc(-c2nc3ccccc3[nH]2)cc1,21.9 µM (active),
CC/C=C\C/C=C\C/C=C\CCCCCCCC(=O)OC,inactive,
C=CC(=O)OCCOC1C2CCC1C1CC=CC12 (centres undefined),,-2.12% [at 15.8 µM] (inactive)
O=c1cc[nH]cc1,inactive,
C/C=C/C(=O)OCC(C)C,inactive,
CCCCCCCCCCCC(=O)Cl,inactive,
C=C(C)CCO,inactive,
[Cl][Eu]([Cl])[Cl],inactive,
CC(C)=NNC(N)=S,inactive,
O=C1OCc2ccccc21,inactive,
CCOC(=O)[C@H](O)[C@@H](O)C(=O)OCC,inactive,
O=C1OC(=O)c2cc(-c3ccc4c(c3)C(=O)OC4=O)ccc21,inactive,
CCOC=C(C(=O)OCC)C(=O)OCC,inactive,
CC1=CC[C@@H](C(C)(C)O)CC1,inactive,
C=CC(C)(C)O,inactive,

SMILES,Potency,"activity change, negative = cytotoxicity"
CCOc1nc(F)cc2nc(S(=O)(=O)Nc3c(Cl)cccc3C(=O)OC)nn12,inactive,
c1ccc2cc3c4ccccc4c4ccccc4c3cc2c1,inactive,
Cc1c(Cl)c(=O)oc2cc(O)ccc12,49 µM (active),
C=C[Si](C)(C)Cl,,-7.44% [at 6.97 µM] (inactive)
CCCCCCCC/C=C\CCCCCCCC(=O)N(CCO)CCO,43.5 µM (active),
CC(CC(C)(C)C)CC(C)(C)CC(C)(C)C (centres undefined),inactive,
CN1CCN(C)CC1,inactive,
CCOC(=O)[C@H](C)O,inactive,
CC(=O)CC(N)=O,inactive,
CC(=O)[C@]1(O)Cc2c(O)c3c(c(O)c2[C@@H](O[C@H]2C[C@H](N)[C@H](O)[C@H](C)O2)C1)C(=O)c1ccccc1C3=O,0.535 µM (active),
COCCC(=O)OC,inactive,
O=C1CCC/C=C\CCCCCCCCCC1,inactive,
Cc1cccc(C)c1C,inactive,
NC(=O)C1CO1 (centres undefined),inactive,
Nc1ccc(Cl)c([N+](=O)[O-])c1,inactive,
C=C(C)C1CCC(C)CC1O (centres undefined),inactive,
